# Records with an inconclusive call do not appear. Calls of active or inactive are those of the source. The call rests on the fitted dose curve.
# Biological target: Nucleoprotein (Lymphocytic choriomeningitis virus (strain Armstrong)) (UniProt P09992)
# Test: qHTS for Inhibitors of the Functional Ribonucleoprotein Complex (vRNP) of Lymphocytic Choriomeningitis Arenaviruses (LCMV): LCMV Primary Screen - GLuc reporter signal (AID 1347086); further: nearly all actives have a fitted effect of over 70% in size
# Conditions: LCMV minigenome vRNP cell assay, Gaussia luciferase reporter; series mostly up to 57.5 µM; activity change, negative = inhibition: at the top concentration
# On the % scale 0 is the no-effect control and ±100 the full control effect; potency means the concentration at half of the fitted maximal effect.
# Chain of Nucleoprotein (Lymphocytic choriomeningitis virus (strain Armstrong)) (P09992 whole entry, looked up): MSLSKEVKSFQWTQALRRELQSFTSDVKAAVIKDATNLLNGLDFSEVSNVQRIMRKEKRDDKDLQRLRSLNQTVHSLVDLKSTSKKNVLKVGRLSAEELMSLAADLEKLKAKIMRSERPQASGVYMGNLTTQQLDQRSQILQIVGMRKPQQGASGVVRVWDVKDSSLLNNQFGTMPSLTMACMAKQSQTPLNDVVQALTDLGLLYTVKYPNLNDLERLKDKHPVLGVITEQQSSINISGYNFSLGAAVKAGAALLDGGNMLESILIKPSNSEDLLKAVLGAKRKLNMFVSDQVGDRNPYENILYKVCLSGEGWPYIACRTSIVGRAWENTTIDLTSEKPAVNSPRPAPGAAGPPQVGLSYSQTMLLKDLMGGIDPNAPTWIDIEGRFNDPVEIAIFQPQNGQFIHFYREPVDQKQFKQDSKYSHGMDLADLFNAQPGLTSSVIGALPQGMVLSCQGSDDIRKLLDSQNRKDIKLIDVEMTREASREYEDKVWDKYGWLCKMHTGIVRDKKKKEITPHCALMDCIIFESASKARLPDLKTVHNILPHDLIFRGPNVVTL
Compound,"activity change, negative = inhibition",Potency
Cc1cnc(-c2cc(N3CCN(C(=O)CCS(C)(=O)=O)CC3)ncc2Cl)c(C)c1,1.62% (inactive),–
O=C(CN1C(=O)C2(CCCC2)NC[C@H]1c1cc(F)cc(F)c1)Nc1ccc2c(c1)C[C@@]1(C2)C(=O)Nc2ncccc21,1.66% (inactive),–
CC1=C(C(=O)Nc2cc3cn[nH]c3cc2F)C(c2ccc(C(F)(F)F)cc2)CC(=O)N1 (stereo not given),-17.3% (inactive),–
O=C(c1cncc(Br)c1)N1CCC(N2CCCC2)CC1,-8.53% (inactive),–
COc1ccc2c(OCc3nnc4ccc(-c5ccccc5)nn34)ccnc2c1,10.8% (inactive),–
c1coc(CNc2ncnc3nc[nH]c23)c1,–,inactive
CCCCCCCCCCCCCCCC(=O)O[C@H]1[C@@H](O)[C@@H](O)[C@@H]([C@H](NC(=O)[C@@H]2C[C@@H](CCC)CN2C)[C@H](C)Cl)O[C@@H]1SC,6.36% (inactive),–
CC1CNc2c(cccc2S(=O)(=O)N[C@@H](CCCN=C(N)N)C(=O)N2CC[C@@H](C)C[C@@H]2C(=O)O)C1 (stereo not given in full),24.3% (inactive),–
COc1ccc2cc(-c3nc(-c4ccc(S(C)=O)cc4)[nH]c3-c3ccncc3)ccc2c1 (stereo not given),–,17.2 µM (active)
CC1COC2(CCN(c3nc(=O)c4cc(C(F)(F)F)cc([N+](=O)[O-])c4s3)CC2)O1 (stereo not given),11.9% (inactive),–
COC1CCC(C(=O)c2ccc3nc4c(cc3c2)CCCO4)CC1 (stereo not given),13.5% (inactive),–
O=C(/C=C/C=C/c1ccc2c(c1)OCO2)N1CCCCC1,21.4% (inactive),–
CC1CCN(c2cc(N3CCN(C)CC3)ccc2NC(=O)c2cc(C#N)c[nH]2)CC1,0.317% (inactive),–
C[C@@H]1C(=O)O[C@H]2CC34[C@H]5C[C@@H](C(C)(C)C)C36[C@H](OC(=O)[C@@H]6O)O[C@@]4(C(=O)O5)[C@]21O (stereo not given in full),11.6% (inactive),–
COc1cc2c(cc1OC)C1CC(=O)C(CC(C)C)CN1CC2 (stereo not given),0.636% (inactive),–
O=[N+]([O-])c1ccc(-c2nc(-c3ccc(F)cc3)c(-c3ccncc3)[nH]2)cc1,-27.9% (inactive),–
COc1ccc2cc([S+]([O-])Cc3ncc(C)c(OC)c3C)nc2c1,-5.52% (inactive),–
Cc1ccccc1C(C(=O)NC1CCCCC1)N(C(=O)Cn1ccnc1C)c1cccc(F)c1 (stereo not given),13.4% (inactive),–

Compound,"activity change, negative = inhibition",Potency
Cc1ccccc1C(C(=O)NC1CCCCC1)N(C(=O)CNc1ccc(C#N)cc1)c1cccc(F)c1 (stereo not given),2.31% (inactive),–
O=c1[nH]c(=O)n(C2CCCO2)cc1F (stereo not given),-0.992% [at 115 µM] (inactive),–
O=C(CCN1CCN(C(=O)OCc2cc(Cl)cc(Cl)c2)CC1)c1ccc2[nH]c(=O)oc2c1,7.45% (inactive),–
O=C(Nc1nc2ccccc2n1CCN1CCOCC1)c1cccc([N+](=O)[O-])c1,–,inactive
O=C(NC1CCOCC1)c1ccc(-c2cc(-c3cn[nH]c3-c3ccccn3)ccn2)cc1,47.1% (inactive),–
CC(C)N(CC[C@H](c1ccccc1)c1cc(CO)ccc1O)C(C)C,-34% (inactive),–
CC(Cc1ccc(O)c(O)c1)(NN)C(=O)O (stereo not given),-2.17% (inactive),–
O=C(O)C1CCCN(CCC=C(c2ccccc2)c2ccccc2)C1 (stereo not given),–,inactive
COc1ccc([C@@H]2CNC(=O)C2)cc1OC1CCCC1,-24.9% (inactive),–
Cc1cc(NC(=O)Nc2ccc(N(C)C)cc2)c2cc(F)cc(F)c2n1,15.4% (inactive),–
Cc1ccccc1-n1c(Cn2nc(-c3cccc(O)c3)c3c(N)ncnc32)nc2cccc(C)c2c1=O,–,3.85 µM (active)
Cc1ccc(O)c(C(CCN(C(C)C)C(C)C)c2ccccc2)c1 (stereo not given),29.3% (inactive),–
Cc1cc(O)c2c(c1)C(=O)c1cccc(O)c1C2=O,2.21% (inactive),–
COc1ccccc1N1CCN(CCN(C(=O)C2CCCCC2)c2ccccn2)CC1,52.8% (inactive),–
O=C1CCC[C@@H]2[C@H]3CCC[N+]4([O-])CCC[C@@H](CN12)[C@@H]34 (stereo not given in full),3.55% (inactive),–
OC[C@H]1OC(O)C[C@@H](O)[C@H]1O (stereo not given in full),-0.368% (inactive),–
Cc1ccc(CN2CCNCC2)cc1NC(=O)CNc1ccc(F)c(F)c1,5.02% (inactive),–
